From PubChem BioAssay (NCI)
This is part of a sample that, as a whole, favours compounds with a hit. Of some 83,000 tested, about 20% had one in any assay.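 Interpretation: 100, growth as untreated; towards 0, rising growth inhibition; 0, no net growth; 0 to -100, cell death. Compounds scoring below 10 were considered active.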 The source made the active and inactive calls.

Key:
Experiment in all cases: NCI-60 one-dose screen, 48 h (100 = growth as untreated, 0 = no growth, -100 = all killed)
Conditions in all cases: 10 µM unless noted
SK-MEL-2 melanoma = test system: SK-MEL-2 melanoma
EKVX NSCLC = test system: EKVX NSCLC
SN12C renal = test system: SN12C renal
UO-31 renal = test system: UO-31 renal
TK-10 renal = test system: TK-10 renal
ACHN renal = test system: ACHN renal
CAKI-1 renal = test system: CAKI-1 renal
A498 renal = test system: A498 renal
CCRF-CEM leukemia = test system: CCRF-CEM leukemia
MOLT-4 leukemia = test system: MOLT-4 leukemia

Measured: growth

CCc1ccccc1-n1c(-c2ccc(Cl)cc2)cc(-c2ccc(OC)cc2)c(C#N)c1=O
active: CCRF-CEM leukemia -41.4%
inactive: SK-MEL-2 melanoma 91.5% | EKVX NSCLC 96.1% | SN12C renal 99.4% | UO-31 renal 81.5% | TK-10 renal 136% | ACHN renal 114% | CAKI-1 renal 99.8% | A498 renal 110% | MOLT-4 leukemia 103%

COc1cccc(-c2nc3sccn3c2-c2ccnc(NCCNS(=O)(=O)c3ccc(C(F)(F)F)cc3)c2)c1
inactive: SK-MEL-2 melanoma 47.5% | EKVX NSCLC 40.4% | SN12C renal 40.7% | TK-10 renal 49.2% | CAKI-1 renal 34.5% | A498 renal 18.9% | CCRF-CEM leukemia 22.6% | MOLT-4 leukemia 13.7%
active: UO-31 renal -23.8% | ACHN renal -60.2%

O=C1N=c2cc3c(cc2=C/C1=C/c1sc(=S)n(CCc2ccc(O)cc2)c1O)OCCO3
inactive: SK-MEL-2 melanoma 82.9% | EKVX NSCLC 61.3% | UO-31 renal 71.1% | TK-10 renal 90.3% | CAKI-1 renal 59.7% | A498 renal 80.2% | CCRF-CEM leukemia 40.9% | MOLT-4 leukemia 21.5%
active: SN12C renal 5.51% | ACHN renal 6.54%

CC1=C([Se]CC(OC(=O)[C@@H](CO)NC(=O)OC(C)(C)C)C(=O)NC(C)(C)C)C(=O)c2ccccc2C1=O (stereo not given in full)
active: SK-MEL-2 melanoma -79.1% | EKVX NSCLC -56% | SN12C renal -100% | UO-31 renal -100% | TK-10 renal -100% | ACHN renal -100% | CAKI-1 renal -73.2% | A498 renal 7.64% | CCRF-CEM leukemia -29% | MOLT-4 leukemia -31.6%

CS(=O)(=O)c1ccc(Nc2nc(N[C@H]3CCCC[C@H]3N)nc3cc[nH]c(=O)c23)cc1
inactive: EKVX NSCLC 13.5% | UO-31 renal 108% | TK-10 renal 44.6% | ACHN renal 95.2% | CAKI-1 renal 90.7% | A498 renal 51.8%
active: SK-MEL-2 melanoma -40% | SN12C renal 3.77% | CCRF-CEM leukemia 3.99% | MOLT-4 leukemia 3.74%

COc1cc(C2CC(=O)Nc3c2c(C)nn3-c2nc3ccccc3[nH]2)c(OC)c(OC)c1OC (stereo not given)
active: A498 renal -9.27%
inactive: SK-MEL-2 melanoma 50% | EKVX NSCLC 86.4% | SN12C renal 73.9% | UO-31 renal 62.3% | TK-10 renal 12.5% | ACHN renal 86.6% | CAKI-1 renal 43.6% | CCRF-CEM leukemia 39.6% | MOLT-4 leukemia 20.3%

CC1(C)CC(=O)CC2(C1)N=C(N)Nc1nc3ccccc3n12 (stereo not given)
inactive: SK-MEL-2 melanoma 100% | EKVX NSCLC 102% | SN12C renal 100% | UO-31 renal 96.6% | TK-10 renal 105% | ACHN renal 91.9% | CAKI-1 renal 105% | A498 renal 99.7% | CCRF-CEM leukemia 93% | MOLT-4 leukemia 82.3%

CCCCCCCCCCCC(c1ccccc1)[N+](C)(C)C (stereo not given)
active: SK-MEL-2 melanoma -19.8% | SN12C renal 9.01% | TK-10 renal 1.24% | MOLT-4 leukemia 5.29%
inactive: EKVX NSCLC 42.7% | UO-31 renal 80.8% | ACHN renal 81.9% | CAKI-1 renal 102% | A498 renal 55.4% | CCRF-CEM leukemia 16.1%

COc1ccccc1N1C(=O)/C(=C/C2=Cc3ccccc3OC2)SC1=S
inactive: SK-MEL-2 melanoma 110% | EKVX NSCLC 95.3% | SN12C renal 97.4% | UO-31 renal 88.3% | TK-10 renal 84.3% | ACHN renal 96.9% | CAKI-1 renal 85.2% | A498 renal 40.7% | CCRF-CEM leukemia 90.5% | MOLT-4 leukemia 94.6%

CCCCc1ccc(Nc2ccc(Nc3ccc(CCCC)cc3S(=O)(=O)O)c3c2C(=O)c2ccccc2C3=O)c(S(=O)(=O)O)c1
inactive: SK-MEL-2 melanoma 67.1% | EKVX NSCLC 83.3% | SN12C renal 91% | UO-31 renal 66.5% | TK-10 renal 114% | ACHN renal 94.5% | CAKI-1 renal 95.6% | A498 renal 119% | CCRF-CEM leukemia 80.9% | MOLT-4 leukemia 96.8%

CCCCCCCCCOc1c(OC)cc(C2CC(=O)Nc3c2c(C)nn3-c2nc3ccccc3[nH]2)cc1OC (stereo not given)
inactive: CCRF-CEM leukemia 19.1% | MOLT-4 leukemia 11.2%
active: SK-MEL-2 melanoma -40.4% | EKVX NSCLC -83.5% | SN12C renal -33.3% | UO-31 renal -95.5% | TK-10 renal 4.51% | ACHN renal -24.6% | CAKI-1 renal -73.2% | A498 renal -35.3%

Cn1c(=O)c2[nH]c(NN)nc2n(C)c1=O
inactive: SK-MEL-2 melanoma 105% | EKVX NSCLC 120% | SN12C renal 108% | UO-31 renal 90.8% | TK-10 renal 107% | ACHN renal 105% | CAKI-1 renal 96% | A498 renal 109% | CCRF-CEM leukemia 92.4% | MOLT-4 leukemia 96.1%

CNC(=O)CCN1CCN(CC/C=C2\c3ccccc3Sc3ccc(Cl)cc32)CC1
inactive: SK-MEL-2 melanoma 28.5% | EKVX NSCLC 103% | SN12C renal 95.5% | UO-31 renal 53.9% | TK-10 renal 81.4% | ACHN renal 94.3% | CAKI-1 renal 94% | A498 renal 74.5% | CCRF-CEM leukemia 90.2% | MOLT-4 leukemia 50.9%

O=C1/C(=C\c2c[nH]c3ccccc23)c2ccccc2N1c1c(Cl)cccc1Cl
inactive: SK-MEL-2 melanoma 15.8% | UO-31 renal 20.7% | A498 renal 19.2% | CCRF-CEM leukemia 11.6%
active: EKVX NSCLC -5.29% | SN12C renal -29.6% | TK-10 renal -29.4% | ACHN renal 3.26% | CAKI-1 renal -38.6% | MOLT-4 leukemia -13.1%

CSc1n(Cc2ccc3ccccc3c2)c(C)c[n+]1Cc1ccc2ccccc2c1
inactive: EKVX NSCLC 24.9% | UO-31 renal 72.4% | ACHN renal 48%
active: SK-MEL-2 melanoma -25.7% | SN12C renal -2.22% | TK-10 renal -9.72% | CAKI-1 renal -22.8% | A498 renal -32.3% | CCRF-CEM leukemia 1.28% | MOLT-4 leukemia 2.39%

CCc1ccccc1-n1c(N)c(C#N)c(-c2ccc(N(C)C)cc2)c(C#N)c1=O
active: CCRF-CEM leukemia -30.8%
inactive: SK-MEL-2 melanoma 112% | EKVX NSCLC 90.4% | SN12C renal 96.8% | UO-31 renal 85.3% | TK-10 renal 99.6% | ACHN renal 94.8% | CAKI-1 renal 93.6% | A498 renal 94.2% | MOLT-4 leukemia 117%

Cc1ccc(S(=O)(=O)Oc2cc(OS(=O)(=O)c3ccc(C)cc3)cc(OS(=O)(=O)c3ccc(C)cc3)c2)cc1
inactive: SK-MEL-2 melanoma 91.5% | EKVX NSCLC 106% | SN12C renal 107% | UO-31 renal 71.8% | TK-10 renal 156% | ACHN renal 114% | CAKI-1 renal 84.2% | A498 renal 96.9% | CCRF-CEM leukemia 95.7% | MOLT-4 leukemia 82.2%

Cc1ccc(Cl)cc1NC(=O)c1cc2ccccc2cc1O
active: SK-MEL-2 melanoma -12.3% | EKVX NSCLC 4.4% | SN12C renal -21.8% | UO-31 renal -8.04% | TK-10 renal -1.32% | ACHN renal -15% | CAKI-1 renal -16.8% | A498 renal -31.4% | CCRF-CEM leukemia -22.3% | MOLT-4 leukemia -37.4%

S=C(c1ccc2c(c1)OCO2)N1CCN(c2ccccc2Cl)CC1
inactive: SK-MEL-2 melanoma 97.3% | EKVX NSCLC 124% | SN12C renal 110% | UO-31 renal 79.4% | TK-10 renal 105% | ACHN renal 99% | CAKI-1 renal 83.8% | A498 renal 97% | CCRF-CEM leukemia 96.1% | MOLT-4 leukemia 95.8%

O=C(NCCc1ccc(O)c(O)c1)C12CC3CC(CC(C3)C1)C2
inactive: SK-MEL-2 melanoma 66.7% | EKVX NSCLC 111% | SN12C renal 96.7% | UO-31 renal 66.2% | TK-10 renal 90.3% | ACHN renal 90.7% | CAKI-1 renal 51.5% | A498 renal 101% | CCRF-CEM leukemia 23.7% | MOLT-4 leukemia 72.9%

O=C1Nc2ccc(F)cc2C12Nc1cc(Cl)ccc1S2 (stereo not given)
inactive: SK-MEL-2 melanoma 157% | EKVX NSCLC 89.2% | SN12C renal 97.9% | UO-31 renal 80.4% | TK-10 renal 188% | ACHN renal 99.8% | CAKI-1 renal 55.2% | A498 renal 89.2% | CCRF-CEM leukemia 76.4% | MOLT-4 leukemia 74.5%

C(=N\Nc1ncc(-c2cc3cc4c(cc3o2)OCO4)s1)/c1ccco1
inactive: SK-MEL-2 melanoma 90.8% | EKVX NSCLC 59.3% | SN12C renal 38.9% | TK-10 renal 50.7% | ACHN renal 11.1% | A498 renal 71.1% | CCRF-CEM leukemia 17.5%
active: UO-31 renal -43.4% | CAKI-1 renal 9.09% | MOLT-4 leukemia 9.91%

CC(C)Sc1nc(NNC(N)=S)c(C#N)c(-c2ccc(F)cc2)n1
inactive: SK-MEL-2 melanoma 103% | EKVX NSCLC 96.7% | SN12C renal 96.1% | UO-31 renal 79.7% | TK-10 renal 96.3% | ACHN renal 94.3% | CAKI-1 renal 88.8% | A498 renal 61.7% | CCRF-CEM leukemia 93.2% | MOLT-4 leukemia 95.7%

c1coc(-c2c3ccc(=[N+]4CCCCC4)cc-3oc3cc(N4CCCCC4)ccc23)c1
active: SK-MEL-2 melanoma -80.4% | EKVX NSCLC -66.5% | SN12C renal -75.4% | UO-31 renal -84.6% | TK-10 renal -93.3% | ACHN renal -95.9% | CAKI-1 renal -82.9% | A498 renal -66.3% | CCRF-CEM leukemia -50.1% | MOLT-4 leukemia -43%

Cc1ccc(S(=O)(=O)N/N=C\c2cc(Cl)ccc2O)cc1
inactive: SK-MEL-2 melanoma 99.7% | EKVX NSCLC 113% | SN12C renal 101% | UO-31 renal 83.7% | TK-10 renal 88.4% | ACHN renal 75.4% | CAKI-1 renal 73.9% | A498 renal 86.7% | CCRF-CEM leukemia 74% | MOLT-4 leukemia 98.1%

COc1cccc(-c2nc3sccn3c2/C=C/C(=O)c2ccc(C(F)(F)F)cc2)c1
inactive: SK-MEL-2 melanoma 79.1% | EKVX NSCLC 94.2% | SN12C renal 76.7% | UO-31 renal 56.3% | TK-10 renal 89.7% | ACHN renal 94.7% | CAKI-1 renal 84.7% | A498 renal 52.7% | CCRF-CEM leukemia 66.8% | MOLT-4 leukemia 48.5%

Cc1ccc(/C=C2\C(=O)N(C)c3ccc(S(=O)(=O)Nc4ccc(C(C)(C)C)cc4)cc32)s1
inactive: SK-MEL-2 melanoma 90.3% | EKVX NSCLC 54.3% | SN12C renal 36.7% | UO-31 renal 56.9% | TK-10 renal 70.2% | ACHN renal 59.8% | CAKI-1 renal 55.2% | A498 renal 75.9% | CCRF-CEM leukemia 65.6% | MOLT-4 leukemia 78.2%
